PubChem BioAssay (NCATS)
Results filed as inconclusive are left out. A call without a number means that no potency is given here. Values without a mark were called inactive. Active and inactive are the calls of the source. The call rests on the fitted dose curve; in most records, active means well fitted curve in the direction sought with a large enough effect; inconclusive means small, poorly fitted or top-dose-only effect, or another doubt; inactive means no such curve, though single readings can be large; an effect the other way counts as inactive or inconclusive.

Tests used:
[1] = target: Rap guanine nucleotide exchange factor 3 (Homo sapiens) (UniProt O95398); test: Confirmatory qHTS for antagonist of cAMP-regulated guanine nucleotide exchange factor 3 (EPAC1) (AID 1645880); further: nearly all actives have a fitted effect of over 55% in size; further: potency means the concentration at half of the fitted maximal effect
Chain of Rap guanine nucleotide exchange factor 3 (Homo sapiens) (O95398 whole entry, looked up): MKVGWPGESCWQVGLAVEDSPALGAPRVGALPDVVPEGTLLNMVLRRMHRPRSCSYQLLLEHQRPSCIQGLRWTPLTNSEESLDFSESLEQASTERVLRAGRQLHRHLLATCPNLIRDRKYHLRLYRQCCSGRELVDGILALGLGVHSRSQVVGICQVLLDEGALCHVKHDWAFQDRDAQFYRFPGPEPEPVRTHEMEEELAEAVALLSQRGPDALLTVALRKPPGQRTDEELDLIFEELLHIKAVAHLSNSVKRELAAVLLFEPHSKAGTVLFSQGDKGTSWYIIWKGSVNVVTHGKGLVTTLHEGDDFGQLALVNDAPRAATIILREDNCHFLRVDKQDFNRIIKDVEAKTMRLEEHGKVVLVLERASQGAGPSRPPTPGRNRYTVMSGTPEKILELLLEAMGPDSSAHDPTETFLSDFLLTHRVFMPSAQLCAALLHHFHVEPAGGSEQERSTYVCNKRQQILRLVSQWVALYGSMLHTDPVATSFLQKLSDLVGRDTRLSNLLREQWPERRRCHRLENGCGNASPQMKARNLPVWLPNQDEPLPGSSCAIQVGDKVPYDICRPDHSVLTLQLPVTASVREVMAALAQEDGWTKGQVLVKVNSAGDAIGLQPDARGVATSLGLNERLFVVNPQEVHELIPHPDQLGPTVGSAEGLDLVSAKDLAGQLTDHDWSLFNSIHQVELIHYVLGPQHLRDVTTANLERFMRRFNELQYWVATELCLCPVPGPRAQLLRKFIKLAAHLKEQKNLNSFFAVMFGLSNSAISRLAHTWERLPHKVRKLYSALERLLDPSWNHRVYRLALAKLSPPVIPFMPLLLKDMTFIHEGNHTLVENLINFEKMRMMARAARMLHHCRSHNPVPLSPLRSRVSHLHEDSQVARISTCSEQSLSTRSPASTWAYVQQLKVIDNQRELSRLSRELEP
How it was run: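 Released BODIPY-GDP fluoresces less than Rap1-bound BODIPY-GDP; the signal is followed at 480/540 nm at 5-min intervals over 30 min, after 5 min at room temperature. Reactions contain 100 nM EPAC1, 250 nM RAP1B-BODIPY-GDP and 50 uM GDP; results are normalized to ATA and DMSO.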

[2] = target: Rap guanine nucleotide exchange factor 3 (Homo sapiens) (UniProt O95398); test: Confirmatory qHTS for agonist of cAMP-regulated guanine nucleotide exchange factor 3 (EPAC1) (AID 1645881); further: nearly all actives have a fitted effect of over 75% in size; further: potency means the concentration at half of the fitted maximal effect;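 on activation: EPAC1 catalysed release of BODIPY-GDP from Rap1B seen as fluorescence loss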
[3] = target: Rap guanine nucleotide exchange factor 4 (Homo sapiens) (UniProt Q8WZA2); test: Confirmatory qHTS for agonist of cAMP-regulated guanine nucleotide exchange factor 4 (EPAC2) (AID 1645884);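 further: nucleotide exchange releases bodipy-GDP from Rap1 and this lowers its fluorescence; nearly all actives have a fitted effect of over 65% in size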; further: potency means the concentration at half of the fitted maximal effect
Chain of Rap guanine nucleotide exchange factor 4 (Homo sapiens) (Q8WZA2 whole entry, looked up): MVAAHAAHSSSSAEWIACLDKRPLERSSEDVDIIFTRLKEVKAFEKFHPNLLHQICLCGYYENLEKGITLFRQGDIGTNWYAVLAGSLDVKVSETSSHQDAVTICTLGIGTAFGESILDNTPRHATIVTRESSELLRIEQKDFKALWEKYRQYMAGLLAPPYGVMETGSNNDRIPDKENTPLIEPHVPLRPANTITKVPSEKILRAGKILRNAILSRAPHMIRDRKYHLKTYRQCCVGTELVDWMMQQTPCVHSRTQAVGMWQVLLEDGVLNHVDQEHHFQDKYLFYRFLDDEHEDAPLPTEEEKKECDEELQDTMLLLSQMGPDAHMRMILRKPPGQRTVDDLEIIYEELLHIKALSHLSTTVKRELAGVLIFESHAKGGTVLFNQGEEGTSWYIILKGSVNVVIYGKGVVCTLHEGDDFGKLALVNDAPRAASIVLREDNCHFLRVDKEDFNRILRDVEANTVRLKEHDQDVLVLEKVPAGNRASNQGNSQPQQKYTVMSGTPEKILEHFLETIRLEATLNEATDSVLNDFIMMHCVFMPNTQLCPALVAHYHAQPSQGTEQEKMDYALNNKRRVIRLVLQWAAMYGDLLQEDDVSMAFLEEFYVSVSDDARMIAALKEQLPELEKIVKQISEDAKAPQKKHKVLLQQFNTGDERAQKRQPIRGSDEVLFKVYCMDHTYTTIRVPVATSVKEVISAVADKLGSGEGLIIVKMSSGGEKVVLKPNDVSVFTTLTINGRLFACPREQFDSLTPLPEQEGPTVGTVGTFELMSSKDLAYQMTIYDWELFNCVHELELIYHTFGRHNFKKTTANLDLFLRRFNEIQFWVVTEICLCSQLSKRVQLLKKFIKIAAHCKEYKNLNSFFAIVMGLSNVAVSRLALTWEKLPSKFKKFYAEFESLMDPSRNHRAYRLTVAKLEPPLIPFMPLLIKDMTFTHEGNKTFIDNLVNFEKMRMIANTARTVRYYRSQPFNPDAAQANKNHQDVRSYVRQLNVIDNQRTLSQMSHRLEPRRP

[4] = target: Rap guanine nucleotide exchange factor 4 (Homo sapiens) (UniProt Q8WZA2); test: Confirmatory qHTS for antagonist of cAMP-regulated guanine nucleotide exchange factor 4 (EPAC2) (AID 1645885); further: nearly all actives have a fitted effect of over 25% in size; further: potency means the concentration at half of the fitted maximal effect
[5] = target: Rap guanine nucleotide exchange factor 3 (Homo sapiens) (UniProt O95398); test: Counterscreen qHTS for antagonist of cAMP-regulated guanine nucleotide exchange factor 3 (EPAC1) (AID 1645888)
How it was run: (§1)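 Measured: fluorescence of BODIPY-GDP bound to Rap1B, which falls as exchange proceeds. Conditions include 50 uM competing GDP, 5 and 30 min reads, and a later cAMP challenge for antagonist detection.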

[6] = target: Rap guanine nucleotide exchange factor 3 (Homo sapiens) (UniProt O95398); test: Counterscreen qHTS for agonist of cAMP-regulated guanine nucleotide exchange factor 3 (EPAC1) (AID 1645889); further: nearly all actives have a fitted effect of over 40% in size; further: potency means the concentration at half of the fitted maximal effect
How it was run: as §1

Row | SMILES | Potency [1] | Potency [2] | Potency [3] | Potency [4] | Potency [5] | Potency [6] | activation [3] | activity change, negative = inhibition [5] | activation [6] | outcome [4]
1 | COC(=O)c1cc(OC)nc2ccc(Br)cc12 | inactive | inactive | inactive | inactive | inactive | inactive | – | – | – | –
2 | CN(C)c1ccc(/C=C/C(=O)c2ccc3c(c2)OCO3)cc1 | inactive | 112 µM (active) | 112 µM (active) | 37.9 µM (active) | inactive | 79.4 µM (active) | – | – | – | –
3 | S=C(Nc1cccc2ccccc12)NC1CCCCC1 | inactive | inactive | – | inactive | – | – | 0.103% [at 17.1 µM, percent relative to cAMP agonist control] | 5.07% [at 30.8 µM] | 5.1% [at 30.8 µM] | –
4 | Cc1nc2cc(NC(=O)CCS(=O)(=O)c3ccccc3)ccc2s1 | inactive | inactive | – | inactive | – | – | -6.47% [at 17.1 µM, percent relative to cAMP agonist control] | -11.5% [at 30.8 µM] | 14.1% [at 30.8 µM] | –
5 | COc1ccc(CCNC(=O)c2c(C)nn(-c3ccc(F)cc3)c2-n2cccc2)cc1OC | inactive | inactive | inactive | inactive | inactive | inactive | – | – | – | –
6 | CN1CCN(C(c2ccccc2Cl)c2sc3nc(-c4ccco4)nn3c2O)CC1 (stereo not drawn) | inactive | inactive | inactive | – | inactive | inactive | – | – | – | inactive [at 12.7 µM]
7 | CCOC(=O)c1c(NC(=O)c2ccc(S(=O)(=O)N3CCC(C)CC3)cc2)sc2c1CCN(C(C)C)C2 | inactive | 89.1 µM (active) | 31.6 µM (active) | – | inactive | 44.7 µM (active) | – | – | – | inactive [at 12.7 µM]
8 | CCC(=O)N1c2nc(C(C)C)nn2C2(CCCCC2)[C@@H]2CCCC[C@@H]21 | inactive | inactive | inactive | – | inactive | inactive | – | – | – | inactive [at 12.7 µM]
9 | O=C(N/N=C/C=C\c1ccco1)c1ccccn1 | 6.01 µM (active) | inactive | inactive | inactive | inactive | inactive | – | – | – | –
10 | CN(C)c1ccc(/C=C/c2nc3ccccc3c(=O)n2-c2ccc(C(=O)O)cc2)cc1 | 75.7 µM (active) | inactive | inactive | 67.5 µM (active) | inactive | 39.8 µM (active) | – | – | – | –
11 | Nc1c(C(=O)c2ccccc2)sc2nsc(SCCN3CCOCC3)c12 | inactive | inactive | inactive | inactive | inactive | inactive | – | – | – | –
12 | Nc1nc(NCC(=O)O)nc(NCc2ccccc2)c1[N+](=O)[O-] | inactive | inactive | inactive | inactive | inactive | inactive | – | – | – | –
13 | COc1ccc(OC)c(/C=C2\SC(=S)N(NS(=O)(=O)c3ccccc3)C2=O)c1 | 23.9 µM (active) | inactive | inactive | 33.8 µM (active) | inactive | inactive | – | – | – | –
14 | Cc1ccc(-n2nc3ccc(NC(=O)/C=C/c4ccco4)cc3n2)cc1 | 39.8 µM (active) | inactive | – | inactive | – | – | 5.31% [at 17.1 µM, percent relative to cAMP agonist control] | 8.52% [at 30.8 µM] | 13.9% [at 30.8 µM] | –
15 | CCOC(=O)Cn1c(=O)oc2cc(S(=O)(=O)Nc3c(C)cc(C)cc3C)ccc21 | inactive | inactive | – | inactive | – | – | 4.43% [at 17.1 µM, percent relative to cAMP agonist control] | -16.5% [at 30.8 µM] | 25.1% [at 30.8 µM] | –
16 | COc1ccccc1NC(=O)C(C)OC(=O)COc1cccc2c1OC(C)(C)C2 (stereo not drawn) | inactive | inactive | – | inactive | – | – | 2.07% [at 17.1 µM, percent relative to cAMP agonist control] | -14.5% [at 30.8 µM] | 7.64% [at 30.8 µM] | –
17 | CCOc1ccc(-n2c(SCC(=O)Nc3ccccc3OC)nc3c(oc4ccccc43)c2=O)cc1 | inactive | inactive | inactive | inactive | inactive | inactive | – | – | – | –
18 | CN(C)c1ccc(C(O)c2cc3ccccc3s2)cc1 (stereo not drawn) | inactive | inactive | inactive | inactive | inactive | inactive | – | – | – | –
19 | COc1ccc(OC)c(/C=c2\sc3nc(-c4cccs4)nn3c2=O)c1 | inactive | 89.1 µM (active) | 100 µM (active) | inactive | inactive | inactive | – | – | – | –

Row | SMILES | Potency [1] | Potency [2] | Potency [3] | Potency [4] | Potency [5] | Potency [6] | activation [3] | activity change, negative = inhibition [5] | activation [6] | outcome [4]
20 | CCC(=O)OCCCNc1nc(-c2ccc(Cl)cc2)nc2ccccc12 | inactive | inactive | inactive | inactive | inactive | inactive | – | – | – | –
21 | COC(=O)c1sc(-c2ccccc2)cc1NC(C)=O | inactive | inactive | – | inactive | – | – | 3.04% [at 17.1 µM, percent relative to cAMP agonist control] | 7.63% [at 30.8 µM] | 9.28% [at 30.8 µM] | –
22 | Cc1ccc(NC(=O)c2cccc(NC(=O)/C=C/c3ccco3)c2)cc1C | 39.8 µM (active) | inactive | – | inactive | – | – | 6.06% [at 17.1 µM, percent relative to cAMP agonist control] | -4.44% [at 30.8 µM] | 5.53% [at 30.8 µM] | –
23 | Cc1cccc(/C(N)=N/OC(=O)Cc2cccc3ccccc23)c1 | inactive | inactive | – | inactive | – | – | 2.49% [at 17.1 µM, percent relative to cAMP agonist control] | -15.4% [at 30.8 µM] | -1.93% [at 30.8 µM] | –
24 | N#C/C(=C(/O)CCl)c1nc2c(s1)CCc1ccccc1-2 | 6.75 µM (active) | inactive | inactive | inactive | inactive | inactive | – | – | – | –
25 | CC(=O)c1c(C(C)=O)c(C)n(-c2nc(-c3ccccc3)c(C)s2)c1C | inactive | inactive | inactive | inactive | inactive | inactive | – | – | – | –
26 | CC1CCC2=NN(C(=O)c3ccco3)C(O)(C(F)(F)F)C2C1 (stereo not drawn) | inactive | inactive | – | inactive | – | – | 4.2% [at 17.1 µM, percent relative to cAMP agonist control] | -9.1% [at 30.8 µM] | -2.19% [at 30.8 µM] | –
27 | CC1(C(=O)O)CCC2(C)CCC3(C)C(=CC(=O)C4C5(C)CCC(=O)C(C)(C)C5CCC43C)C2C1 (stereo not drawn) | inactive | inactive | inactive | inactive | inactive | inactive | – | – | – | –
28 | CCN1C(=O)/C(=C/C=C2/SCCN2C)SC1=S | inactive | 79.4 µM (active) | – | inactive | – | 11.2 µM (active) | 20% [at 17.1 µM, percent relative to cAMP agonist control] | 0.532% [at 30.8 µM] | – | –
29 | Cc1ccc(Cn2c(SCC(=O)N/N=C/c3ccc(C)o3)nc3ccccc32)cc1 | 47.8 µM (active) | inactive | inactive | inactive | inactive | inactive | – | – | – | –
30 | Cc1ccccc1OCc1nc2ccccc2n1Cc1ccccc1Cl | inactive | inactive | inactive | inactive | inactive | inactive | – | – | – | –
31 | Cc1cc2[nH]c(=O)c(=O)[nH]c2cc1S(=O)(=O)Nc1cccc(Cl)c1 | 42.6 µM (active) | inactive | inactive | inactive | inactive | inactive | – | – | – | –
32 | NNC(=O)c1cccc(COCC(F)(F)C(F)F)c1 | inactive | inactive | inactive | inactive | inactive | inactive | – | – | – | –
33 | CCOC(=O)N(C)c1c(CC)nc2c(OCc3ccc(OC(F)F)cc3)cccn12 | inactive | inactive | inactive | inactive | inactive | inactive | – | – | – | –
34 | CCN(CC)c1nc(C#N)cc(-c2ccc(OC)cc2)n1 | inactive | inactive | inactive | inactive | inactive | inactive | – | – | – | –
35 | O=C(NCCC(=O)N(CCc1ccccc1)Cc1ccccc1)c1ccccc1Cl | inactive | inactive | – | inactive | – | – | 0.223% [at 17.1 µM, percent relative to cAMP agonist control] | -6.01% [at 30.8 µM] | 7.42% [at 30.8 µM] | –
36 | CCN1C/C(=C/c2ccc(N3CCOCC3)cc2)C(=O)/C(=C/c2ccc(N3CCOCC3)cc2)C1 | inactive | 100 µM (active) | 100 µM (active) | 67.5 µM (active) | inactive | 39.8 µM (active) | – | – | – | –
37 | CN(Cc1ccc(F)cc1)C(=O)c1cccc(OCc2ccccc2)c1 | inactive | inactive | – | inactive | – | – | 10.9% [at 17.1 µM, percent relative to cAMP agonist control] | 1.29% [at 30.8 µM] | -0.388% [at 30.8 µM] | –
38 | CCOc1ccc(NC(=O)CN(C)C(=O)c2cc3c(s2)CCC3)cc1OCC | 37.9 µM (active) | inactive | inactive | inactive | inactive | inactive | – | – | – | –
